In all, about 200,000 compounds went through this assay and about 18,000 (9%) were called active. The entries come from a sample that favours actives as a whole. Values without a mark were called inactive. Cut-off read from the data, not from the text of the source: active = inhibition above about 50%; inactive = the rest.
Experiment: Leishmania major promastigote growth inhibition, primary screen (AID 1063);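 note: promastigotes grown with compound for 44 hours at 28 °C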
Conditions: Leishmania major promastigotes, resazurin fluorescence viability; at 10 µM; stronger effect = higher value

SMILES | inhibition
O=C(NNC(=S)NCCCN1CCOCC1)c1ccncc1 | -2.18%
COc1ccccc1C(=O)CSc1cccc[n+]1[O-] | -7.87%
COc1ccc(OCC(=O)Nc2ccc(N3CCC(C)CC3)cc2)cc1 | 8.72%
CC(=O)N1CCCc2cc(S(=O)(=O)CCC(=O)N3CCN(c4ccccc4)CC3)ccc21 | -3.41%
CCOCC(=O)Nc1ncc(S(=O)(=O)c2ccc([N+](=O)[O-])cc2)s1 | 20.7%
O=C(N/C(=C\c1ccc(F)cc1)C(=O)N1CCCCCC1)c1ccccc1 | -5.92%
Cc1ccc(C)c(-n2cc(CN3CCN(C(=O)c4ncn[nH]4)CC3)c(-c3ccccc3)n2)c1 | -2.57%
CCc1ccccc1NC(=O)Cc1cn(C)c2ccccc12 | 1.32%
COc1ccc(-n2cnc3cc(C(=O)NC4CCCC4)ccc32)cc1 | 1.49%
Cc1csc(OCC(=O)Nc2ccc(C)c(C)c2)n1 | -3.8%
O=C(C1CC1)N1N=C2CCCCC2C1(O)C(F)(F)F (stereo not drawn) | -9.92%
O=C(O)CC/C(=N\NC(=O)c1ccc(F)cc1)c1ccc(Br)cc1 | -8.88%
CCCCCCCC1(C)NC(=O)N(CC(=O)Nc2cc(C)on2)C1=O (stereo not drawn) | 20.5%
c1ccc(CSCCc2ccncc2)cc1 | 1.66%
O=C(c1ccc(S(=O)(=O)N2CCOCC2)cc1)N1CCN(c2ccccc2)CC1 | -2.9%
CC(NC(=S)Nc1ccc(OC(F)F)cc1)c1ccc(F)cc1 (stereo not drawn) | 36.8%
O=C(NCc1ccccc1)C1=C[C@@H](c2ccc(C(F)(F)F)cc2)C[C@@H](OCc2ccc(CO)cc2)O1 | 87% (active)
CCCn1nc(C(=O)N2CCCc3ccccc32)c2ccccc2c1=O | 26.1%
COc1cc(/C=N/NC(=S)Nc2cccnc2)cc(OC)c1O | -1.76%
OCCNCc1cccc(OCc2ccccc2Cl)c1 | 88.8% (active)
COc1ccc(-c2cc(C(=O)NCCCn3ccnc3)no2)cc1 | 36.3%
O=C1/C(=C\c2cccnc2)CN(Cc2ccccc2)C/C1=C\c1cccnc1 | 100% (active)
CCOC(=O)/C(=C\c1ccc([N+](=O)[O-])cc1)C(=O)c1cc(C(C)=O)c(Nc2ccccc2)s1 | 101% (active)
Oc1c(C(c2ccccn2)N2CCOCC2)ccc2cccnc12 (stereo not drawn) | 5.34%

SMILES | inhibition
CCN1CCN(C(=O)C2(NC(=O)Nc3cccc(F)c3)CCCCC2)CC1 | 29.9%
Cc1ccc(NCc2n[nH]c(=S)n2-c2ccccc2)cc1Cl | -7.27%
Cc1ccc(O)c(NC(=S)NC(=O)COc2ccc(Br)cc2)c1 | -2.21%
CCCc1[nH]nc2c1C(c1ccc(OC)c(Cn3nc(C)c(Br)c3C)c1)C(C#N)=C(N)O2 (stereo not drawn) | 41.6%
Cc1cccc(OCCCC(=O)Nc2ccc(S(=O)(=O)N3CCCC3)cc2)c1 | 44.8%
COc1ccccc1NC(=O)COc1ccc(C(=O)OCC(=O)N(C(C)C)C(C)C)cc1OC | -1.06%
COc1cc(NC(=S)N2CCCC(C)C2)cc(OC)c1OC (stereo not drawn) | 4.64%
COc1cccc(OCCCN2CCCCCC2)c1 | 91.6% (active)
Cn1c(=NC(=O)c2ccc3c(c2)OCCO3)sc2cc(S(C)(=O)=O)ccc21 | -9.12%
CCN1CCN(C(=O)CN(C)S(=O)(=O)c2ccc3ccccc3c2)CC1 | 0.63%
COc1ccc(-n2nnnc2SCC(=O)Nc2ccccc2)cc1 | -4.13%
CCc1cccc2c(=O)c(C(=O)NCCCOC)c[nH]c12 | -1.23%
O=C(N/N=C/c1ccc(Cl)cc1)c1nc2ccc([N+](=O)[O-])cc2c(=O)[nH]1 | 13.4%
O=C(NCCCNc1ccc([N+](=O)[O-])cc1Cl)c1ccccc1F | 11.1%
COc1cc([N+](=O)[O-])ccc1NC(=S)N1CCN(c2ccccn2)CC1 | -4.39%
COc1ccc(/C=C/C(=O)c2cc(Br)ccc(=O)c2O)cc1 | -3.91%
Cc1sc(NC(=S)NC(=O)c2cccs2)nc1-c1ccc(CC(C)C)cc1 | -14.6%
CN1CCN(c2ccc([N+](=O)[O-])c(Sc3nc4ccccc4[nH]3)c2)CC1 | 57% (active)
O=C(CSc1nnc(C2CC2)n1Cc1ccccc1)Nc1cccnc1Cl | 3.75%
COc1ccccc1CSc1nc2ccccc2[nH]1 | -3.47%
OCCN(Cc1ccccc1)Cc1ccc(Cl)cc1 | 78.8% (active)
COC(=O)c1ccc(NCC(=O)N2CCCCCC2)cc1 | -4.15%
COc1cccc(NC(=O)c2nn(C34CC5CC(CC(C5)C3)C4)cc2[N+](=O)[O-])c1 | 66.2% (active)
CCC(=O)Oc1cccc(C(=O)Nc2ccc(-c3nnc(-c4ccco4)o3)cc2)c1 | 98.9% (active)

SMILES | inhibition
CCOC(=O)c1c(C)nc(-c2ccccc2)nc1NC(=O)C(C)C | 14.1%
c1cncc(-c2nnc3n2C2(CCCCC2)Cc2ccccc2-3)c1 | -0.67%
Cc1nnc(SCC(=O)N2c3ccccc3C(C)(c3ccc(Cl)cc3)CC2(C)C)s1 (stereo not drawn) | 56.6% (active)
CS(=O)(=O)N(CC(=O)N1CCCC1)Cc1ccccc1 | -5.77%
CSc1ccc(/C=N/N2CCN(Cc3ccccc3Cl)CC2)cc1 | -7.46%
CC(Nc1nc(N2CCN(CCO)CC2)nc2ccccc12)c1ccccc1 (stereo not drawn) | 16.7%
O=C(Nc1ccccc1C(=O)N1CCOCC1)c1ccc(CSc2ccccc2)cc1 | 15.2%
Cc1cccc(NC(=S)N2CCCC(c3nc4ccccc4[nH]3)C2)c1 (stereo not drawn) | 99.1% (active)
CCCN(CC(=O)Nc1ccc(OC)c(OC)c1)CC(=O)Nc1ccc(F)c(F)c1F | -4.92%
Cc1nc(N2CCOCC2)sc1C(=O)NN | 7.46%
CCOc1ccc(-c2n[nH]c(=S)n2/N=C/c2cc3c(cc2[N+](=O)[O-])OCO3)cc1 | 52.8% (active)
COc1ccc(NC(=S)SC)cc1OC | 80.4% (active)
COC(=O)c1nc2ccccc2s1 | -8.95%
CCn1c(CNS(=O)(=O)c2ccc(Cl)cc2)n[nH]c1=S | -0.27%
COc1cccc(OC)c1C(=O)NC(=S)NCc1ccco1 | 0.66%
CC(=O)Nc1ccc(Nc2c3ccccc3nc3ccccc23)cc1 | 101% (active)
Cc1ccc(-c2noc(CCC(=O)Nc3ccccc3N3CCN(C)CC3)n2)cc1 | 57.9% (active)
CCOc1ccc(C(=O)NC(=S)Nc2ccc(N3CCOCC3)c(Cl)c2)cc1[N+](=O)[O-] | 100% (active)
O=C(c1cn(-c2ccccc2)nc1-c1cc2ccccc2oc1=O)N1CCOCC1 | -2.51%
CCOCCCNS(=O)(=O)Cc1ccccc1 | -9.59%
O=C(CSc1ccsc1[N+](=O)[O-])N1CCCCC1 | 14.2%
Brc1ccc(-c2csc(N/N=C/c3ccc4c(c3)OCO4)n2)cc1 | 1.9%
CCCc1cc(=O)[nH]c(SCC(=O)c2cc(C)n(CCC)c2C)n1 | 11.3%
Cc1ccc(-c2nn(-c3ccccc3)cc2/C=N/NC(=O)c2ccc3c(c2)OCO3)cc1 | 8.23%

SMILES | inhibition
Cc1onc(-c2ccccc2Cl)c1C(=O)NCCn1ccc2ccccc21 | 5.91%
COc1ccc(-c2nn3c(-c4ccccc4)nnc3s2)cc1OC | 3.79%
CCN1C(=O)C(CC(=O)Nc2cc(C)ccc2C)SC1=Nc1ccc(S(N)(=O)=O)cc1 (stereo not drawn) | 10.5%
C=CCN(c1ccc(C(=O)Nc2cc(C)cc(C)c2)cc1)S(C)(=O)=O | 76% (active)
CCCC1(C(=O)OC)NC(c2ccco2)C2C(=O)N(C)C(=O)C21 (stereo not drawn) | 4.05%
COCCNC(=S)N(Cc1cccnc1)Cc1ccc(OC)c(OC)c1 | 1.16%
Cc1ccc(S(=O)(=O)c2ccc(Cl)cc2)cc1S(=O)(=O)NC(C(=O)O)C(C)C (stereo not drawn) | 50.9% (active)
Cc1c(NC(=O)CSc2nnnn2-c2ccc(C(=O)O)cc2)c(=O)n(-c2ccccc2)n1C | -3%
O=c1c(-c2ccccc2)cnc2n1CCS2 | -5.22%
COc1ccccc1C(=O)NN1C(=O)C2C3C=CC(O3)C2C1=O (stereo not drawn) | -5.97%
CCOc1cc(NC(=O)c2ccccn2)c(OCC)cc1NC(=O)c1ccc(OC)cc1 | -3.96%
O=C(CSc1nncs1)NC1CCCc2ccccc21 (stereo not drawn) | -8.28%
O=C1CCC/C(=N\NC(=O)NC2CCCCC2)C1 | -1.59%
Cc1cccc(-n2c(Cc3cc(=O)[nH]c(=O)[nH]3)nnc2SCC(=O)Nc2cccc(C(F)(F)F)c2)c1 | -1.75%
CCC(C)(NC(=O)c1ccccn1)C(=O)NC1CCCCC1 (stereo not drawn) | 0.94%
C=CCn1c(SCn2nnc3ccccc3c2=O)nnc1-c1ccc(Cl)cc1 | 1.86%
O=C(CCC1CCCN(C(=O)Cc2ccc(F)cc2)C1)N1CCN(c2ccccn2)CC1 (stereo not drawn) | 0.87%
CCc1nnc(NC(=O)CCC(=O)NCc2ccccc2OC)s1 | -6.69%
O=C(O)CCN(Cc1ccccc1)S(=O)(=O)c1c(Cl)cccc1Cl | -2.19%
O=C(Nc1ccc2ccccc2c1)/C(=C/c1cccc(Br)c1)NC(=O)c1ccco1 | 76.3% (active)
COc1ccc(N2CCN(C(=O)CNS(=O)(=O)c3ccc(C)c(C)c3)CC2)cc1 | 6.23%
